Laboratory results published in PubChem BioAssay.
For part of these data: Potency and affinity values are given separately. The source made the active and inactive calls.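 Rule for the calls, unless noted: active = fitted half-maximal concentration within 10 nM to 100 µM, steepness 0.5 to 2, significant signal drop, low assay interference; inactive = the rest.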

Legend:
[1] = biological target: Cell division control protein 42 homolog (Homo sapiens) (UniProt P60953); experiment: activated mutant Cdc42 GTP-binding inhibitors, dose response, biochemical, multiplex bead flow cytometry, Bodipy-FL-GTP (AID 1333;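 active = fitted half-maximal concentration within the tested dose range, moderate curve steepness, a statistically real signal drop, and little compound fluorescence or tag-binding interference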)
[2] = biological target: Cell division control protein 42 homolog (Homo sapiens) (UniProt P60953); experiment: wildtype Cdc42 GTP-binding inhibitors, dose response, biochemical, multiplex bead flow cytometry, Bodipy-FL-GTP (AID 1334;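 active = fitted half-maximal concentration within the tested range, moderate curve steepness, significant signal drop, and little compound fluorescence or bead-linkage interference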); settings: bead-based flow cytometry, Bodipy-FL-GTP binding to GST-Cdc42; at 100 µM (top of the series) unless noted
[3] = biological target: GTPase HRas (Homo sapiens) (UniProt P01112); experiment: inhibitors of GTP binding to wildtype Ras, dose response, biochemical, multiplex bead flow cytometry (AID 1335); settings: bead-based flow cytometry, Bodipy-GTP binding to GST-Ras; at 100 µM (top of the series) unless noted
[4] = system: Ras-related protein Rab-7a (dog), GTP binding; experiment: Rab7 GTP binding inhibitors, potency, dose response, biochemical, wildtype, multiplex bead flow cytometry (AID 1336; call rule not given here)
[5] = biological target: Ras-related C3 botulinum toxin substrate 1 (Homo sapiens) (UniProt P63000); experiment: wildtype Rac1 GTP binding inhibitors, dose response, biochemical, multiplex bead flow cytometry (AID 1340;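 active = dose curve with midpoint inside tested range, moderate steepness, plateau gap beyond fit error, low compound glow and bead-link interference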); settings: GST-Rac1 beads, Bodipy-FL-GTP binding; at 100 µM (top of the series) unless noted
[6] = biological target: GTPase HRas (Homo sapiens) (UniProt P01112); experiment: activated Ras mutant GTP binding inhibitors, dose response, biochemical, multiplex bead flow cytometry (AID 1341;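 active = dose-response curve with midpoint inside the tested range, moderate steepness, significant amplitude and little compound fluorescence or bead-attachment interference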;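 note: GST-tagged constitutively activated Ras mutant immobilized on beads and multiplexed with other GTPases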)

Cell division control protein 42 homolog (Homo sapiens), sequence (P60953 whole entry, looked up): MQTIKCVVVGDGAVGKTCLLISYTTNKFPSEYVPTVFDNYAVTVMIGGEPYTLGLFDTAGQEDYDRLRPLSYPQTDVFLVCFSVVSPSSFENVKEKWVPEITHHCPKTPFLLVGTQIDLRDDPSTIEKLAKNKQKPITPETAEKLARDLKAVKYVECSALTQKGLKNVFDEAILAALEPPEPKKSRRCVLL
GTPase HRas (Homo sapiens), sequence (P01112 whole entry, looked up): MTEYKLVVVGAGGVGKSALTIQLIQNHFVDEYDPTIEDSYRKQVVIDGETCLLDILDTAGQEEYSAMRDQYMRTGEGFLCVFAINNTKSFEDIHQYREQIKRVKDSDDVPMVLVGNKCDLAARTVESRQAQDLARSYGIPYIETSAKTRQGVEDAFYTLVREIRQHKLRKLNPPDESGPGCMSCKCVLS

Compound	outcome [1]	fluorescence, percent of control (lower = inhibition) [2] [%]	GTP binding, percent of control [3] [%]	outcome [4]	GTP binding signal, raw median fluorescence (lower = inhibition) (MCF (arbitrary fluorescence units)) [5]	outcome [6]
CCOc1ccc(C2=Nn3c(nnc3-c3ccco3)SC2)cc1	inactive	33.2	75.2	inactive	179	inactive
Cc1cccc(C)c1NC(=O)CSc1ccc([N+](=O)[O-])cn1	inactive	85.9	97.1	inactive	246	inactive
Cc1ccc2c(c1)c1nnc(SCC(=O)N3CCCc4ccccc43)nc1n2CC(=O)O	inactive	17.6	37.8	inactive	96.4	inactive
CC(C)N(C)NC(=S)Nc1ccccc1	inactive	53.9	64.3	inactive	210	inactive
O=C(N/N=C(\c1ccccc1)c1ccccn1)c1cccc([N+](=O)[O-])c1	inactive	31.4	68.7	inactive	143	inactive
O=S1(=O)N=C(N=Nc2c(O)[nH]c3ccccc23)c2ccccc21	inactive	27.7	62.5	inactive	129	inactive
Nc1[nH]n2c(=O)c3c(nc2c1N=Nc1ccc(Cl)cc1)CCCC3	inactive	61.6	49.2	inactive	188	inactive
Cn1c(NC(=S)Nc2ccccc2)nc2ccccc21	inactive	51.8	63.9	inactive	0	inactive
COc1cc(/C=C/C(=O)Nc2ccc3nc4n(c(=O)c3c2)CCCC4)cc(OC)c1OC	inactive	32.7	72	inactive	200	inactive
COc1ccc(NC(=O)CSc2ccc3nnc(-c4cccnc4)n3n2)c(OC)c1	inactive	37.4	72.3	inactive	165	inactive
O=c1cc(N2CCc3ccccc3C2)[nH]c(=O)n1-c1ccc(Cl)cc1	inactive	43.6	92.9	inactive	267	inactive
COc1ccc(S(=O)(=O)Cc2ccc(C(=O)N3CCN(c4cc(Cl)ccc4C)CC3)o2)cc1	inactive	35.1	57.4	inactive	148	inactive
CCCCn1c(O)c(N=NC(=O)c2ccccc2NS(=O)(=O)c2cccs2)c2ccccc21	inactive	37.3	87.8	inactive	280	inactive
COC(CNC(=O)C1CCCN1C(=O)OCc1ccccc1)OC (centres undefined)	inactive	46.2	90.5	inactive	333	inactive
